# Test results from PubChem BioAssay AID540333 (Southern Research Specialized Biocontainment Screening …, 2011).
# Among all 10,000 compounds or so, about 320 (3.2%) were called active. This excerpt belongs to a sample that is enriched for actives. A number with no mark means an inactive call. No stated cut-off is given here; in the data, active means CPE inhibition mostly above about 9.1% (no sharp cut-off); inactive means mostly below about 7.2%.
# Assay: Dengue virus cytopathic effect inhibitors, cell-based, CPE readout, HTS (AID 540333)
# Settings: Dengue virus CPE inhibition in host cells, at 20 µM; stronger effect = higher value
row,SMILES,CPE inhibition
1,NC(=O)CSc1nc2c(c(=O)n1-c1ccccc1)C1(CCCCC1)Cc1ccccc1-2,13.4% (active)
2,COc1cc(NC(=O)COC(=O)/C=C/c2ccccc2Cl)cc(OC)c1,22.1% (active)
3,CC(=O)Nc1ccc(S(=O)(=O)NCC(=O)OCC(=O)NC(=O)C2CCCCC2)cc1,0.165%
4,Cc1ccc(N=Cc2cc3c(cc2O)OC(N)=C(C#N)C3c2ccccc2)cc1 (centres undefined),23.4% (active)
5,O=C1C(Cc2ccc(F)cc2)SC(=Nc2ccccc2)N1c1ccccc1 (centres undefined),1.01%
6,O=C(Nc1ccc(Cl)c([N+](=O)[O-])c1)c1ccncc1,0.365%
7,COc1ccc(N(CC(=O)Nc2cccc([N+](=O)[O-])c2C)S(C)(=O)=O)cc1OC,inactive
8,CCn1cc(CNC(=O)c2cccc([N+](=O)[O-])c2)c(C)n1,0.4%
9,CC1(C)CC(=NOC(=O)c2ccccc2)CC(C)(C)N1O,3.8%
10,CCN1C(=O)[C@H]2[C@@H](c3ccc(-c4ccc(Cl)c(Cl)c4)cc3)N3CCCC[C@@]3(C(=O)OC)[C@H]2C1=O,15.9% (active)
11,Cn1c(C=O)c(C#Cc2ccccc2)c2ccccc21,inactive
12,Cc1cc(C)nc(N/N=C/C=C/c2ccccc2)n1,0.52%
13,Cc1c(Cl)cccc1Nc1nc(N)nc(CSc2nc3ccccc3s2)n1,10.3% (active)
14,CCOc1ccccc1NC(=S)NNS(=O)(=O)c1c(C)cc(C)cc1C,inactive
15,COc1ccccc1NC(=O)c1ccc(NS(=O)(=O)c2ccc(F)c(Cl)c2)cc1,inactive
16,O=C(CSc1nnc(CNC(=O)C23CC4CC(CC(C4)C2)C3)n1-c1ccc(F)cc1)Nc1ccc(F)cc1,3.73%
17,Cc1cc(C)nc(NC(=NCCc2c[nH]c3ccccc23)NC(=O)Nc2ccc(Cl)cc2)n1,4.91%
18,O=C(OC(C(=O)Nc1ccc(Cl)cc1C(F)(F)F)c1ccccc1)c1c(Cl)cccc1Cl (centres undefined),21.7% (active)
19,Cc1ccc(S(=O)(=O)Nc2cccc3c2CCCC3)cc1,0.255%
20,CCOc1cc(/C=C/c2cc(C(=O)O)c3ccccc3n2)ccc1O,0.055%
21,O=C(CN1CCN(c2ccccc2)CC1)Nc1ccccc1Sc1ccccc1,15.7% (active)
22,O=C(CNC(=O)c1ccc2ccccc2c1)OCC(=O)N1CCN(S(=O)(=O)c2ccc3ccccc3c2)CC1,inactive
23,CCOC(=O)c1c(C)[nH]c(C2=NNC(=Nc3ccc(OCC)cc3)SC2)c1C,13.2% (active)
24,CC1=NN(c2ccccc2)C(=O)/C1=C/c1ccc[nH]1,inactive

row,SMILES,CPE inhibition
1,COc1cc(/C=C/C(=O)N(Cc2ccccc2)c2ccccn2)cc(OC)c1OC,inactive
2,COCCNC(=O)c1onc(CSc2cccc(OC)c2)c1C(=O)NCCOC,0.425%
3,COC(=O)c1cnn(-c2nc(OC)cc(OC)n2)c1C,0.205%
4,CCc1nnc(N2C(=O)c3ccc(Oc4ccc([N+](=O)[O-])cc4)cc3C2=O)s1,0.2%
5,CCn1c(SCC(=O)N/N=C/c2ccc(C)o2)nnc1-c1ccc(C(C)(C)C)cc1,0.345%
6,COc1ccc(NC(=O)CN2CCC(Cc3ccccc3)CC2)cc1S(=O)(=O)N1CCOCC1,0.605%
7,CC1c2ccccc2SC(CCCN(C)C)c2ccccc21 (centres undefined),inactive
8,Cc1ccc(C(=O)N/C(=C/c2ccco2)C(=O)NCCc2c[nH]c3ccccc23)cc1,0.17%
9,O=C(COC(=O)c1oc2ccccc2c1COc1ccccc1)NCCN1C(=O)CSC1=O,1.47%
10,Cc1cccc(C(O)(C(=O)NNc2ccc3ccccc3n2)c2cccc(C)c2)c1,inactive
11,S=C(Nc1ccccc1Cl)N1CCN(Cc2ccccc2)CC1,0.465%
12,O=C1CN(C(=O)COc2ccc(Br)cc2F)c2ccccc2N1,inactive
13,COC(=O)c1c(NC(=O)CC2Sc3ccc(C(F)(F)F)cc3NC2=O)sc(C)c1C (centres undefined),0.71%
14,CCOC(=O)c1cc[n+](CC(=O)c2ccc(F)cc2)cc1,inactive
15,CCOC(=O)C1=C(C)N(CCCCCC(=O)O)C(=O)NC1c1cccc([N+](=O)[O-])c1 (centres undefined),0.825%
16,CC(C)(C)NC(=O)C(c1cccs1)N(CC1CCCO1)C(=O)c1ccc(-c2ccccc2)[nH]1 (centres undefined),28.6% (active)
17,Cc1ccc(S(=O)(=O)c2nnn3c2nc(Nc2cccc(C)c2)c2ccccc23)cc1,inactive
18,O=C(NCCCN1CCOCC1)c1onc(CSc2ccccc2)c1C(=O)NCCCN1CCOCC1,inactive
19,CCOc1ccc(N=C2NC(=O)/C(=C/C(=O)OC)S2)cc1,0.935%
20,CN(C(=O)COC(=O)c1cc(-c2ccccc2Cl)nc2ccccc12)C1CCS(=O)(=O)C1 (centres undefined),inactive
21,O=C(Nc1nc2c(s1)CCCC2)c1cc(-c2ccccc2)nc2ccccc12,5.19%
22,COc1ccc(C2CC(c3ccccc3)=NN2C(=O)COC(=O)C2CC2)cc1 (centres undefined),1.49%
23,Cc1c(-c2ccc(Br)cc2)nc2ccccn12,1.3%
24,O=S(=O)(c1ccc(F)cc1)N1CCN(C(=S)NCc2ccco2)CC1,0.8%

row,SMILES,CPE inhibition
1,O=C1c2ccccc2C(=O)c2c1cccc2N1CCCC1,0.885%
2,CC(C)N(C(=O)COC(=O)CNC(=O)c1ccc(Br)cc1)c1ccccc1,inactive
3,C=CCNC(=S)N/N=C/c1ccc(N(CC)Cc2ccccc2)cc1,28.3% (active)
4,Cc1ccc(C(O)(C(=O)NNc2ccc3ccccc3n2)c2ccc(C)cc2)cc1,inactive
5,Cc1cc(C)cc(NC(=O)C(NCC2CCCO2)c2ccccc2)c1 (centres undefined),inactive
6,CCOC(=O)[C@@H]1[C@H]2COc3cc(OC)ccc3[C@H]2N2C(=O)N(c3ccc(F)cc3)C(=O)[C@@]12C,2.49%
7,COc1ccc(-c2c(-c3cc(OC)cc(OC)c3)n(C)c3ccc(-c4ccc(N(C)C)nc4)cc23)cc1,0.63%
8,O=S(=O)(c1ccc(-c2csc(Nc3ccc(F)cc3)n2)cc1)N1CCCC1,2.46%
9,Cc1cccc(Oc2nc(CN3CCOCC3)nc3sc4c(c23)CCCC4)c1,15.4% (active)
10,O=C(NC(=S)NC(c1ccccc1)c1ccncc1)c1ccccc1 (centres undefined),18.9% (active)
11,COC(=O)Cn1c(C(=O)N2CCCC2)cc2c1C[C@H]1CN(C(=O)c3ccccc3)[C@@](Cc3ccc(F)cc3)(C(=O)OC)[C@@H]21,0.235%
12,O=C(NNc1ccccc1Cl)C(O)(c1cccc(C(F)(F)F)c1)c1cccc(C(F)(F)F)c1,20.4% (active)
13,COc1ccc(/C=N/N2CCN(C3c4ccccc4-c4ccccc43)CC2)cc1OC,0.5%
14,CCCc1nnc(NC(=O)CCC(=O)N2CCN(C3c4ccccc4-c4ccccc43)CC2)s1,inactive
15,CCn1cc(/C=C/C(=O)Nc2ccn(Cc3c(F)c(F)cc(F)c3F)n2)cn1,inactive
16,CC(O)c1nc2ccccc2n1Cc1ccc([N+](=O)[O-])cc1 (centres undefined),inactive
17,CC1(C)C(C=C(Cl)Cl)C1C(=O)N(Cc1ccccc1Cl)C1CCS(=O)(=O)C1 (centres undefined),29.9% (active)
18,O=C(NCCCN1CCOCC1)c1onc(CSc2ccccn2)c1C(=O)NCCCN1CCOCC1,inactive
19,CN(C)/N=C/c1ccc(Sc2ccc([N+](=O)[O-])cc2[N+](=O)[O-])o1,2.35%
20,O=C(COC(=O)C12CC3CC(CC(C3)C1)C2)Nc1ccc([N+](=O)[O-])cc1Br,inactive
21,Cc1cccc2cc(C3CC(c4ccco4)=NN3C(=O)CCC(=O)O)c(Cl)nc12 (centres undefined),inactive
22,CCOC(=O)N1CCN(C(=O)c2ccc(-n3c(C)ccc3C)cc2)CC1,0.68%
23,CC(Sc1nnc(NC2CCCCC2)s1)C(=O)Nc1ccc2c(c1)C(=O)c1ccccc1C2=O (centres undefined),11.9% (active)
24,CCOc1cc2c3c(c1)C1(C(=O)N3C(C)(C)CC2C)C(C#N)=C(N)N2C(=C1C#N)Nc1ccccc12 (centres undefined),2.12%

row,SMILES,CPE inhibition
1,COc1cc(C)c(S(=O)(=O)N2CCN=C2c2ccccc2)cc1C,inactive
2,COc1ccc(NC(=O)CN2C(=O)C(c3ccccc3)=NC23CCCCCC3)cc1,5.39%
3,O=C(CSc1nc2ccccc2[nH]1)Nc1ccc2c(c1)CCC2,2.09%
4,Cc1cc(C(=O)NCC(=O)OCC(=O)N(C2CCCCC2)C2CCCCC2)ccc1[N+](=O)[O-],inactive
5,Cc1ccc(-c2csc(N/N=C/c3ccco3)n2)c(C)c1,inactive
6,CCOc1ccc(/C(O)=C2/C(=O)C(=O)N(CC3CCCO3)C2c2cccs2)cc1 (centres undefined),0.87%
7,Cc1ccc(-c2cc(C(F)(F)F)c(C#N)c(=O)[nH]2)cc1,0.3%
8,Cc1ccc(S(=O)(=O)Nc2ccc(-c3nnc(SCc4ccccc4Cl)o3)cc2)cc1,17.2% (active)
9,O=C(CCc1nc2ccccc2c(=O)[nH]1)OCC(=O)c1ccc(C2CCCCC2)cc1,1.97%
10,Cc1ccc2c(c1)/C(=N/N1C(=O)c3ccccc3C1=O)C(=O)N2,inactive
11,O=C(Nc1ccc(-c2nc3ccccc3[nH]2)cc1)c1ccccc1NS(=O)(=O)c1ccc(F)cc1,0.325%
12,O=C(COC(=O)CC1c2ccccc2CCN1S(=O)(=O)c1ccccc1)Nc1ccccc1 (centres undefined),0.325%
13,O=C(NC(=S)Nc1ccc(Cc2ccncc2)cc1)c1ccccc1,0.355%
14,COc1cc(C(=O)NC(=S)NC(C)C)cc(OC)c1OC,inactive
15,CCn1c(SCC(=O)Nc2ncc(C(F)(F)F)cc2Cl)nnc1-c1cccc(C)c1,0.415%
16,Cc1cccc(NC(=O)CN2C(=O)N/C(=C/c3cc(C)n(-c4ccncc4)c3C)C2=O)c1,inactive
17,CCOc1cc(/C=C2\NC(=S)N(c3c(C)n(C)n(-c4ccccc4)c3=O)C2=O)ccc1O,0.065%
18,Cc1ccc(NC(=S)c2ccccc2)cc1,inactive
19,O=C(NC(=S)N1CCN(c2ccc([N+](=O)[O-])cc2)CC1)c1ccccc1F,1.42%
20,COC(=O)C1(CC2CC(c3ccncc3)=NO2)CCN(C(=O)OC(C)(C)C)CC1 (centres undefined),inactive
21,Cc1ccc(NC(=O)CNc2ccc(Cl)c(Cl)c2)cc1S(=O)(=O)N(C)C,20.7% (active)
22,Cc1ccc(CCc2nnc(SCC(=O)Nc3ccccc3Cl)n2-c2ccccc2)o1,0.905%
